# Measurements from PubChem BioAssay (NCI).
# The panel holds about 83,000 compounds, 20% with a hit somewhere; the sample as a whole holds those more often.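 Note: values are percent growth. 100 is the growth of untreated cells, values between 100 and 0 indicate rising inhibition; between -100 and 0 indicates cell death.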 The source made the active and inactive calls. Rule for the calls: active = growth percent below 10; inactive = the rest.
# Test system: HL-60(TB) leukemia
# Test: NCI-60 one-dose screen, 48 h (100 = growth as untreated, 0 = no growth, -100 = all killed)
# Settings: 10 µM unless noted
row,Structure (SMILES),growth
1,CCOC(=O)/C(C#N)=C1/C(=O)Nc2ccccc21,149% (inactive)
2,Cc1ccc(-c2nc(C#N)c(S(=O)(=O)NCCO)o2)cc1,-20.1% (active)
3,CCOC(=O)C(CCCCC(NC(C)=O)(C(=O)OCC)C(=O)OCC)(NC(C)=O)C(=O)OCC,104% (inactive)
4,CCCCCCCO,114% (inactive)
5,Cl,107% (inactive)
6,CCN(CC)c1ccc(/C=C/C=C2\NC(=O)NC2=O)cc1,50.8% (inactive)
7,COc1cc(-c2nc(C(=O)NCC(=O)NO)nn2-c2ccc(Cl)cc2)cc(OC)c1OC,97.4% (inactive)
8,COc1cc2ncnc(-n3ncc4cc(NC(=O)Nc5ccc(Cl)c(C)c5)ccc43)c2cc1OC,114% (inactive)
9,O=C1/C(=C/c2ccc([N+](=O)[O-])s2)Oc2ccccc21,-7.99% (active)
10,COc1ccc(Nc2ncccc2NC(=O)c2cn(Cc3cccc(Oc4ccccc4)c3)nn2)cc1,95.9% (inactive)
11,COc1cccc(CNC(=O)c2cccc(C3CC(=O)c4c(cc(OC)c(OC)c4OC)O3)c2)c1 (centres undefined),43.9% (inactive)
12,FC(F)(F)c1ccc(-c2cnc(-n3cc(COCCN4CCCCC4)nn3)nc2NC2CCCCCC2)cc1,-63.1% (active)
13,COc1cc(-c2cc(/C=C/C(=O)c3ccc(Cl)c(Cl)c3)[nH]n2)cc(OC)c1OC,87.3% (inactive)
14,COc1ccc(S(=O)(=O)Nc2c(/C=C\c3cc(OC)c(OC)c(OC)c3)ccc(OC)c2O)cc1,-42.3% (active)
